From PubChem BioAssay AID686978 (National Center for Advancing Translational Sciences (NCATS), 2013) come the findings set out here.

The structures appear in SMILES notation. About 64,000 (15%) of roughly 420,000 compounds were called active. Not shown: some 27% with an inconclusive outcome. These entries were drawn from the full list. Values without a mark were called inactive. The call rests on the fitted dose curve; in most records, active means well fitted inhibition curve with a large enough effect; inconclusive means small, poorly fitted or top-dose-only effect; inactive means flat fitted curve, though single readings scatter.
On the % scale 0 is the no-effect control and ±100 the full control effect; potency means the concentration at half of the fitted maximal effect.

The nature of the experiment: qHTS for Inhibitors of human tyrosyl-DNA phosphodiesterase 1 (TDP1): qHTS in cells in absence of CPT. Further: nearly all actives have a fitted effect of over 55% in size. The following applies: DT40 Tdp1-/- hTDP1 cells, no CPT, ATP luminescence, 48 h; activity change, negative = growth inhibition: at 46.2 µM (top of the series). The essentials: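 Growth kinetics read by CellTiter-Glo luminescence after ≥48 hr at 37 °C. Cells: DT40 Tdp1-/- stably carrying human TDP1, 400 per well, compound exposure in the absence of CPT (DMSO vehicle).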
With `C=CCn1c(SCC(=O)NC(=O)Cc2ccccc2)nc2ccccc2c1=O`, the “activity change, negative = growth inhibition” value is 1.77%.

On to `COc1cc(CC(=O)N2CCC(n3nccc3NC(=O)C3CC3)CC2)cc(OC)c1OC`, for which the “activity change, negative = growth inhibition” value was 1.12%.

With `COc1ccc(C2C(C(C)=O)=C(O)C(=O)N2Cc2cccnc2)cc1` (stereo not drawn), the “activity change, negative = growth inhibition” value is -13.7%.

Regarding `Cc1cc(OCC(=O)NC2CCN(C)CC2)ccc1[N+](=O)[O-]`, the “activity change, negative = growth inhibition” value was -1.1%.

Regarding `COc1ccc(-c2csc(C(O)c3cccc(Cl)c3)n2)cn1` (stereo not drawn), the Potency is 20.6 µM (active).

Turning to `Cc1ccc(NC(=O)NC(=O)CSc2nnc(-c3ccc(OC(F)F)cc3)n2N)c(C)c1`, the “activity change, negative = growth inhibition” value is 11.1%.

In the case of `COc1cc(C(=O)OCC(=O)NC23CC4CC(CC(C4)C2)C3)cc(OC)c1OC`, the Potency is 18.4 µM (active).

In the case of `COC(=O)c1sc(SC)c(S(=O)(=O)C(C)C)c1N/N=C(\C#N)S(=O)(=O)c1ccccn1`, the “activity change, negative = growth inhibition” value is -16.8%.

In the case of `O=S(=O)([N-]c1nc2ccccc2nc1-[n+]1ccc(Cc2ccccc2)cc1)c1ccc(Br)s1`, the Potency is 14.6 µM (active).

In the case of `NC1=NC(c2cc(F)cc(F)c2)n2c(nc3ccccc32)N1` (stereo not drawn), the “activity change, negative = growth inhibition” value was -4.29%.

In the case of `COC(=O)CC(CC(=O)OC)n1cccc1`, the “activity change, negative = growth inhibition” value is -0.736%.

In the case of `Cc1cc(C)c2nc(NC(=O)C3CCCO3)sc2c1` (stereo not drawn), the “activity change, negative = growth inhibition” value was -22.2%.

With `CCn1c(SCC(=O)NCC2CCCO2)nc2ccccc21` (stereo not drawn), the “activity change, negative = growth inhibition” value is 1.62%.

`COc1ccc(OC)c(NC(=O)c2ccc3c(c2)C(=O)N(c2ccc(OC(C)=O)cc2)C3=O)c1`: the “activity change, negative = growth inhibition” value is 13.3%.

Take `CC(C(=O)NCCc1ccc(S(N)(=O)=O)cc1)N1C(=O)CC(C)(C)Sc2ccccc21` (stereo not drawn): the “activity change, negative = growth inhibition” value was -15.5%.

Turning to `O=C(CNC(=O)Cc1ccccc1)N=Nc1c(O)[nH]c2ccc(Br)cc12`, the “activity change, negative = growth inhibition” value was -29.5%.

On to `CN(C)/C=C(\C#N)C(=O)c1cccnc1Oc1ccc(F)cc1F`, for which the “activity change, negative = growth inhibition” value is -1.4%.

As to `CCC(CC)C(=O)Nc1c2c(nn1-c1ccc(C)cc1)CS(=O)(=O)C2`, the “activity change, negative = growth inhibition” value is -10.3%.

As to `CCOC(=O)c1ccc(NC2Nc3cc(C)nn3S2)cc1` (stereo not drawn), the “activity change, negative = growth inhibition” value was 3%.

As to `CCOc1cc2ccccc2cc1C(=O)Nc1ccccn1`, the “activity change, negative = growth inhibition” value was -22.9%.

`CC(C)(O)C(=O)NN(C(=O)c1ccccc1)c1cccc(Br)c1`: the “activity change, negative = growth inhibition” value is 4.16%.

As for `CCOc1ccc(Nc2ncnc3scc(-c4ccc(OC)cc4)c23)cc1`, the Potency was 18.4 µM (active).

Take `COC(=O)c1ccc(NC(=O)CCc2c(C)nc3c(c(C)nn3-c3ccc(C)cc3)c2C)cc1`: the Potency is 6.51 µM (active).

Consider `CN(C)/C=C(\C#N)C(=O)c1cccnc1Oc1cccc(F)c1`, for which the “activity change, negative = growth inhibition” value is -13.7%.

On to `Cc1ccc(CNC(=O)Cc2cn(C)c3ccccc23)cc1`, for which the “activity change, negative = growth inhibition” value is -10.4%.

In the case of `NS(=O)(=O)c1ccc(CNC(=O)c2ccc(Cl)cc2[N+](=O)[O-])cc1`, the “activity change, negative = growth inhibition” value is -20.7%.

As to `Cc1cc(Cl)nc(NC(=O)Nc2cccc(Cl)c2)n1`, the “activity change, negative = growth inhibition” value is -24.8%.

Turning to `Cc1ccc2[nH]c3c(=O)n(CC(=O)NC(C)C)ncc3c2c1`, the “activity change, negative = growth inhibition” value is 4.21%.

Turning to `CCc1nnc(NS(=O)(=O)c2ccc(N=Cc3c(C)[nH]n(-c4ccc(C)cc4)c3=O)cc2)s1`, the Potency is 11.2 µM (active).

Consider `Cc1sc2nc(-c3ccccc3F)oc(=O)c2c1C`, for which the “activity change, negative = growth inhibition” value is 1.12%.

Turning to `C=CCn1c(=O)c(C(=O)Nc2ncccc2O)c(O)c2ccccc21`, the “activity change, negative = growth inhibition” value is -18.9%.

As for `COc1ccccc1CC1(C)C(=O)Nc2ccc(OC(F)(F)F)cc21` (stereo not drawn), the “activity change, negative = growth inhibition” value was -55.2%.

Take `CCOc1ccc(-c2cn(S(=O)(=O)c3cccc4nsnc34)nc2N)cc1`: the “activity change, negative = growth inhibition” value is -13.4%.

For `O=C(Nc1ccc(NC(=O)c2ccccc2F)cc1)c1ccccc1F`, the “activity change, negative = growth inhibition” value is -0.0635%.

Turning to `Cc1ccc(C)c(S(=O)(=O)N2CCN(C(=O)Nc3ccccc3)CC2)c1`, the “activity change, negative = growth inhibition” value is -0.749%.

As to `C/C(=C\C(=O)c1ccccc1)Nc1cccc(O)c1`, the “activity change, negative = growth inhibition” value was -19.5%.

Take `Cn1cc(C(=O)c2ccc(Cl)cc2Cl)cc1C(=O)NN`: the “activity change, negative = growth inhibition” value was -21.6%.

Regarding `N#Cc1ccc(/C=C2\CCn3c2nc2cc(C(=O)O)ccc2c3=O)cc1`, the “activity change, negative = growth inhibition” value is -11.7%.

Turning to `CCOC(=O)C1CCN(Cc2nnc(-c3cccc(Br)c3)o2)CC1`, the “activity change, negative = growth inhibition” value is -4.65%.

As for `Fc1cccc(CSc2nnc3ccc(-c4ccncc4)nn23)c1`, the “activity change, negative = growth inhibition” value was -0.226%.

`O=C(Nc1cccc(-c2nc3ccccc3[nH]2)c1)c1ccc(C(=O)Nc2cccc(-c3nc4ccccc4[nH]3)c2)cc1`: the Potency is 18.4 µM (active).

With `CC(C)Sc1ncnc2c1cnn2-c1ccccc1`, the “activity change, negative = growth inhibition” value was -28.2%.

For `CCCC1CC(C)(C(=O)Cn2[nH]c(=O)ccc2=O)OC1=O` (stereo not drawn), the “activity change, negative = growth inhibition” value was -8.19%.

As for `CC1=C(C(=O)Nc2ccccc2)C(c2ccc(C)cc2)n2nc(SCc3ccccc3C)nc2N1` (stereo not drawn), the “activity change, negative = growth inhibition” value is -22.3%.

For the compound `CC1CCN(C(=O)/C(=C\c2ccccc2F)NC(=O)c2ccccc2)CC1`, the “activity change, negative = growth inhibition” value was -22.6%.

In the case of `COc1cc(OC)c(C2C=C(C(=O)O)Nc3ncnn32)cc1OC` (stereo not drawn), the “activity change, negative = growth inhibition” value was 31.7%.

On to `CCOc1ccc(/C=C(\C#N)c2nc3ccccc3c(=O)[nH]2)cc1OC`, for which the “activity change, negative = growth inhibition” value was -28%.

For the compound `COc1ccccc1C1=CC(=O)CCC1`, the “activity change, negative = growth inhibition” value was -12%.

On to `Cc1cccc(C(=O)Nc2ccc(C(=O)/C=C/c3cccs3)cc2)c1`, for which the Potency is 16.4 µM (active).

Consider `CC(=O)c1ccc(Nc2nc(C(N)c3ccccc3Cl)cs2)cc1` (stereo not drawn), for which the Potency was 11.6 µM (active).

On to `Cn1cc([N+](=O)[O-])c(C(=O)Nc2ccc3c(c2)OCCO3)n1`, for which the “activity change, negative = growth inhibition” value was -10.6%.

Take `CCOC(=O)CSc1nc(C)cc2c1C(=O)OC2`: the “activity change, negative = growth inhibition” value is 9.81%.

Take `COC(=O)[C@]12CCCCC=C1N(Cc1ccco1)C(=O)[C@H](CC(=O)NCCCCc1ccccc1)C2`: the Potency is 16.4 µM (active).

As for `CC1CCCN(C(=O)Cn2c(=O)oc3ccccc32)C1` (stereo not drawn), the “activity change, negative = growth inhibition” value is -3.54%.

On to `Cc1cc(-c2ccc(C)c(S(=O)(=O)Nc3ccc(S(N)(=O)=O)cc3)c2)on1`, for which the “activity change, negative = growth inhibition” value is 1.72%.

As to `CCC(=O)N1CCc2cc(S(=O)(=O)NC(Cc3ccccc3)C(=O)NCc3ccc(C)cc3)ccc21` (stereo not drawn), the “activity change, negative = growth inhibition” value is 1.68%.

For the compound `CCCCn1c(N)c(N(CCC(C)C)C(=O)CC2OC(=O)c3ccccc32)c(=O)[nH]c1=O` (stereo not drawn), the “activity change, negative = growth inhibition” value was -1.23%.

Consider `CCOC(=O)N1CCN(C(=O)COc2ccc(Br)cc2)CC1`, for which the Potency result was “inactive”.

Consider `CNC(=O)c1sc(Nc2ccc(OCc3ccccc3)cc2)nc1C`, for which the Potency is 13 µM (active).

For `CC(C)C(=O)Nc1c2c(nn1-c1ccccc1)CSC2`, the “activity change, negative = growth inhibition” value was 4.86%.

Regarding `COc1ccc(C(=O)NC(=S)N2CCNC(=O)C2CC(=O)OC(C)C)cc1` (stereo not drawn), the “activity change, negative = growth inhibition” value is 10.8%.

For `CC(OC(=O)CN1C(=O)c2ccccc2C1=O)C(=O)c1ccccc1` (stereo not drawn), the “activity change, negative = growth inhibition” value is 0.701%.

Consider `Cc1ccc(S(=O)(=O)N(c2cccc(C)c2)C2CCS(=O)(=O)C2)cc1` (stereo not drawn), for which the “activity change, negative = growth inhibition” value is -4.69%.

Consider `CCOc1cccc(/C=N/NC(=S)NCCN2CCOCC2)c1O`, for which the Potency is 2.91 µM (active).

Regarding `COc1ccc(CCN(C)C(=O)C2CCCN(Cc3ccc(OC)c(OC)c3)C2)cc1OC` (stereo not drawn), the “activity change, negative = growth inhibition” value was -13.7%.

Take `COc1ccccc1-n1c(-c2cc(-c3ccco3)[nH]n2)n[nH]c1=S`: the “activity change, negative = growth inhibition” value is -5.33%.

As for `Cc1cccc(C)c1NC(=O)CCS(=O)(=O)c1cccc2nsnc12`, the “activity change, negative = growth inhibition” value is -17.9%.

For `COC(=O)c1ccc(N2CCOCC2)c(NC(=O)c2ccc(Br)o2)c1`, the “activity change, negative = growth inhibition” value is 2.37%.
